Consider 36 targets from the supplement of paper PMC10849652.

The full data set covers some 8,800 targets. This sample favours those with a hit. About 0.5% of all pairs of compound and target were hits.

Sequence of UniProt Q99836 (Q99836 whole entry, looked up): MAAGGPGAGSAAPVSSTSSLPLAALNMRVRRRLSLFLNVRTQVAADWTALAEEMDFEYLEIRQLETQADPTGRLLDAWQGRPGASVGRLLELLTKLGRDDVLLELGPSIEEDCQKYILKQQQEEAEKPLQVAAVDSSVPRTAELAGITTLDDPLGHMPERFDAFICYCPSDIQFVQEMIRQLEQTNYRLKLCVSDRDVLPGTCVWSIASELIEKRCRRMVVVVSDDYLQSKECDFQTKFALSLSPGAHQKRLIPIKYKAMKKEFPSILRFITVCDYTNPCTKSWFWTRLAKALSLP
Sequence of UniProt Q9NX02 (Q9NX02 whole entry, looked up): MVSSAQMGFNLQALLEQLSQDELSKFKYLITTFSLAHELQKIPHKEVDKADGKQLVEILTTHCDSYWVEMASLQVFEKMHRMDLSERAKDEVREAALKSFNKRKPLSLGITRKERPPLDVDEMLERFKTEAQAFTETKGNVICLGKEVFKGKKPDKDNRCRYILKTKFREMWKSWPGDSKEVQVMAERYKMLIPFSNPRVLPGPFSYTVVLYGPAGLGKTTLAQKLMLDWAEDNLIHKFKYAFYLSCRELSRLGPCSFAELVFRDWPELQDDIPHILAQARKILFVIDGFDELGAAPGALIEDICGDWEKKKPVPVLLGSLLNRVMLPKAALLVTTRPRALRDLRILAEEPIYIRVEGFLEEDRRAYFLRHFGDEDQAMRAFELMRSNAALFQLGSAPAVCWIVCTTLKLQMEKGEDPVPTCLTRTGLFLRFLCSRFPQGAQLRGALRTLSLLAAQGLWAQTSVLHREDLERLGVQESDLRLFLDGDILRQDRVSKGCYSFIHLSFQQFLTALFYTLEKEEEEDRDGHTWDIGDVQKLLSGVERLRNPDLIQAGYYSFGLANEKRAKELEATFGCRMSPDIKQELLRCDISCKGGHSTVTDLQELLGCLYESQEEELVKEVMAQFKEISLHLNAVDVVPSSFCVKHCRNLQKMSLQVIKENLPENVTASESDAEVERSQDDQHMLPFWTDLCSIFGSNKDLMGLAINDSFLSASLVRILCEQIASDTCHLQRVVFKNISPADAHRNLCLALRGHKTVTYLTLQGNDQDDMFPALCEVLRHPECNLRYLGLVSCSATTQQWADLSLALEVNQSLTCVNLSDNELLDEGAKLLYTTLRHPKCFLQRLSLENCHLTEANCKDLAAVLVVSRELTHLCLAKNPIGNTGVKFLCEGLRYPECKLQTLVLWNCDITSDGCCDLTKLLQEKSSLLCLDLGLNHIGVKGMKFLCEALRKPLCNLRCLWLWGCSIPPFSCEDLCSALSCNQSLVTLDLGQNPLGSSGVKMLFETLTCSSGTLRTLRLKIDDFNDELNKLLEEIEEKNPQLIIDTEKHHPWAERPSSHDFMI
Sequence of UniProt Q8TAT6 (Q8TAT6 whole entry, looked up): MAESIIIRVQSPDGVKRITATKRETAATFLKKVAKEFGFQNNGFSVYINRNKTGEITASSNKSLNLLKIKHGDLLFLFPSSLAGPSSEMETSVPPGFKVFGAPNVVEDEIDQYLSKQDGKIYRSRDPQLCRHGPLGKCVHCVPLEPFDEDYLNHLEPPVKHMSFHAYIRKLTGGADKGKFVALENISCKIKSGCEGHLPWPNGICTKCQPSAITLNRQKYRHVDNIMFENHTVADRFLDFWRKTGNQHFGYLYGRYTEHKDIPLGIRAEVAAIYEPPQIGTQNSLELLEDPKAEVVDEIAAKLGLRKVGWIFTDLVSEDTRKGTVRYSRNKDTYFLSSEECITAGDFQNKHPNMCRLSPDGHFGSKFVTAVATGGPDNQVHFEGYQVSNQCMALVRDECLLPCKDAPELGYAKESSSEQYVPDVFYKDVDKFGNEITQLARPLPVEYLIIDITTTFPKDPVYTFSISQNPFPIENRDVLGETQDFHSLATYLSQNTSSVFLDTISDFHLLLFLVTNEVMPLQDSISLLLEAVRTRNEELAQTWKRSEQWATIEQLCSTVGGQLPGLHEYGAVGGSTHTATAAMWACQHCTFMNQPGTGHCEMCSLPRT
Sequence of UniProt Q9UFN0 (Q9UFN0 whole entry, looked up): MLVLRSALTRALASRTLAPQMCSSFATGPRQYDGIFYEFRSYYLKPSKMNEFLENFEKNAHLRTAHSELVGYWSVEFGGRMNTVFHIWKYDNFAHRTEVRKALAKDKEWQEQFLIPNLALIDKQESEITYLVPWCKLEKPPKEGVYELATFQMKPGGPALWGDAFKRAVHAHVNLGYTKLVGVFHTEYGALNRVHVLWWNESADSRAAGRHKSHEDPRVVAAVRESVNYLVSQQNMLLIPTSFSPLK
Sequence of UniProt Q9BZD4 (Q9BZD4 whole entry, looked up): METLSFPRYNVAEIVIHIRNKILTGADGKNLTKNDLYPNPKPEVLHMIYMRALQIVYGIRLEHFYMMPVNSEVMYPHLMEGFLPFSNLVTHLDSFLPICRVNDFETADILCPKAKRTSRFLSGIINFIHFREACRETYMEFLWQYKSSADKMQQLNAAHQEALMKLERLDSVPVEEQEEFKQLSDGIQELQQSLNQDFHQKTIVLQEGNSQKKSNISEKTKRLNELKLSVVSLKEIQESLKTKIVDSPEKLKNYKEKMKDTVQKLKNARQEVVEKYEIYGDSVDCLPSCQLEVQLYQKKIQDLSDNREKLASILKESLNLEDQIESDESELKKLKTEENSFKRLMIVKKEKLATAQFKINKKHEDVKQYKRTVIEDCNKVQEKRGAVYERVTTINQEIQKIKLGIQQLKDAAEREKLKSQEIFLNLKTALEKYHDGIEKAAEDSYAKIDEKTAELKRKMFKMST
Sequence of UniProt Q9Y530 (Q9Y530 whole entry, looked up): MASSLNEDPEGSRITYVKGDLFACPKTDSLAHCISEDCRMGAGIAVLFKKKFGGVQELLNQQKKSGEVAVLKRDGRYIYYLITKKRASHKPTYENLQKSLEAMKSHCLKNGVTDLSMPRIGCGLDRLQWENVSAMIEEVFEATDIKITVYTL
Sequence of UniProt Q9NVE7 (Q9NVE7 whole entry, looked up): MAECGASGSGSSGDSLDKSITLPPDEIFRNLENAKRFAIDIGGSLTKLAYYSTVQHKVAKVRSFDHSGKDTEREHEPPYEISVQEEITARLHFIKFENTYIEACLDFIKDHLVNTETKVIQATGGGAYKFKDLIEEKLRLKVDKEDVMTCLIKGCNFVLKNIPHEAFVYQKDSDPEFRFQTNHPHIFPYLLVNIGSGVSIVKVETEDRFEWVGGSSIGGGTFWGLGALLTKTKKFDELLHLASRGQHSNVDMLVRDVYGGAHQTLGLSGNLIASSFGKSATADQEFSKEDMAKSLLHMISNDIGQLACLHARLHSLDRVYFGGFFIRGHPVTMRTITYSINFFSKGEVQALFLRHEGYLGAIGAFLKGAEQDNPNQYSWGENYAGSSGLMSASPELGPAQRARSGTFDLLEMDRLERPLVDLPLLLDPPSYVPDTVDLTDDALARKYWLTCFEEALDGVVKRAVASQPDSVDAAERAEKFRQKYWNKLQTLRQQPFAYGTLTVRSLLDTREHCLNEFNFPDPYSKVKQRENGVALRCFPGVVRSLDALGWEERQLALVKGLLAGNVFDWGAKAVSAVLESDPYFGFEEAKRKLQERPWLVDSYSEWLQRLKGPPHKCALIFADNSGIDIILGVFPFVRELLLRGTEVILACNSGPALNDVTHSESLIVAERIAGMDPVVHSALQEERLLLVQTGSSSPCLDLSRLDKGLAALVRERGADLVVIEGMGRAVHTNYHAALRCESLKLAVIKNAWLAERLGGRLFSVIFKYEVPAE
Sequence of UniProt O43913 (O43913 whole entry, looked up): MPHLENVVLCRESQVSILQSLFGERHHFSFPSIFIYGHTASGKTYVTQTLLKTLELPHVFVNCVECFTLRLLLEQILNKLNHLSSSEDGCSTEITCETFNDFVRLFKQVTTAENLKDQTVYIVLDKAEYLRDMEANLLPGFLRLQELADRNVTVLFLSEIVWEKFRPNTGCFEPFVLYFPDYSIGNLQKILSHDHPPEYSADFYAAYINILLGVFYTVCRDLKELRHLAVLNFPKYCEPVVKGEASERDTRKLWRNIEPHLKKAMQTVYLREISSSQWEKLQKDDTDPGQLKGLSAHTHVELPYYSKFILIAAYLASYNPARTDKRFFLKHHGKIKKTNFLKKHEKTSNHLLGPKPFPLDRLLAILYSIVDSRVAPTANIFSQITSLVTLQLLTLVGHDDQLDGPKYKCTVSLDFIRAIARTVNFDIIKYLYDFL
Sequence of UniProt Q969R2 (Q969R2 whole entry, looked up): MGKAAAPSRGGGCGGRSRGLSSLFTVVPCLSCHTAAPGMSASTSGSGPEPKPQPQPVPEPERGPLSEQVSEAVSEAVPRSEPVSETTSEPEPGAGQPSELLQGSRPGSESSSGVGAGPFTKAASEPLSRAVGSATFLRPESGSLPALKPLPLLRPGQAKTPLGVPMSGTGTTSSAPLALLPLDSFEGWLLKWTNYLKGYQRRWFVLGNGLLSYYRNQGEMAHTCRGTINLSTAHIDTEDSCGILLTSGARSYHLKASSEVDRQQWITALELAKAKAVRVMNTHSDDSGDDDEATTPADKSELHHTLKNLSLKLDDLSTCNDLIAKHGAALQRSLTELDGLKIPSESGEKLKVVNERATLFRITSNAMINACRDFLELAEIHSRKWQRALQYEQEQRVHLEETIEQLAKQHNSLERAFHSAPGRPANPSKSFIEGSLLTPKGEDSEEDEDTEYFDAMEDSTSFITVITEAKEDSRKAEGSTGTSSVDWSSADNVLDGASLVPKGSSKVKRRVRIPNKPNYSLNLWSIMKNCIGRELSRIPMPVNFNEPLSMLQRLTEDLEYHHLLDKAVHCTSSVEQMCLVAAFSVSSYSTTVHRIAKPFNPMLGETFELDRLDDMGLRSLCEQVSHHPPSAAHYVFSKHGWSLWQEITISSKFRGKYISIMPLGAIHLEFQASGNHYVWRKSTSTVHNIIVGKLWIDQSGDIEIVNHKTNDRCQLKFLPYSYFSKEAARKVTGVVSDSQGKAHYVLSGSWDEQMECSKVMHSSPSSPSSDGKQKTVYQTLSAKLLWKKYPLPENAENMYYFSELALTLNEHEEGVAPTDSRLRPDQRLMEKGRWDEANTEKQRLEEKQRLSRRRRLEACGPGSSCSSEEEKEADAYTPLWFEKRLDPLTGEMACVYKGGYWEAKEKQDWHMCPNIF

Compound in the test: CC(C)(C)Cn1c(N)nc2ccc(-c3[nH]c(C(C)(C)C)nc3-c3ccc(F)cc3)nc21 [ralimetinib]
Briefly: log2 fold change, soluble protein after heating vs DMSO (PISA); higher = thermal stabilisation; K562 lysate, 10 uM; active = over 0.2 and 3.5 SD of the protein, either way, in both replicates (recomputed). In short, it runs like this:
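Quantification was by TMTpro 16plex LC-MS/MS with equalised channel sums, applied to the supernatant after 21,000xg for 90 min. Samples were crude K562 extract at 1 mg/mL protein in PBS pH 7.4 with 1 mM MgCl2, treated with 10 μM compound for 30 min, heated for 3 min across 48°C-58°C, pooled and brought to 0.5% NP-40 at 4°C. Values are log-two fold changes in thermal stability relative to solvent controls, from duplicates.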
For NUP93 (UniProt Q8N1F7), the log2 fold change is 0.036 (inactive).

Regarding PANK4 (UniProt Q9NVE7), the log2 fold change was 0.023 (inactive).

For NIPSNAP3A (UniProt Q9UFN0), the log2 fold change is -0.016 (inactive).

Regarding OSBP2 (UniProt Q969R2), the log2 fold change is 0.036 (inactive).

As to MTCH2 (UniProt Q9Y6C9), the log2 fold change is 0.022 (inactive).

In the case of NUP160 (UniProt Q12769), the log2 fold change is 0.062 (inactive).

With NEK7 (UniProt Q8TDX7), the log2 fold change is 0.063 (inactive).

Consider NLRP2 (UniProt Q9NX02), for which the log2 fold change was 0.036 (inactive).

Take NUMB (UniProt P49757): the log2 fold change was 0.021 (inactive).

As to NEK9 (UniProt Q8TD19), the log2 fold change is 0.055 (inactive).

Take MSH6 (UniProt P52701): the log2 fold change is 0.024 (inactive).

Turning to NIFK (UniProt Q9BYG3), the log2 fold change is 0.022 (inactive).

As to OGFOD2 (UniProt Q6N063), the log2 fold change is -0.012 (inactive).

Consider NFATC1 (UniProt O95644), for which the log2 fold change is -0.004 (inactive).

NFIC (UniProt P08651): the log2 fold change was 0.009 (inactive).

As to OARD1 (UniProt Q9Y530), the log2 fold change was 0.003 (inactive).

With NOB1 (UniProt Q9ULX3), the log2 fold change was -0.028 (inactive).

Take NARS2 (UniProt Q96I59): the log2 fold change is 0.009 (inactive).

With NUP188 (UniProt Q5SRE5), the log2 fold change was 0.041 (inactive).

Consider NFKBIE (UniProt O00221), for which the log2 fold change is -0.008 (inactive).

In the case of NNT (UniProt Q13423), the log2 fold change was -0.095 (inactive).

As for ORC5 (UniProt O43913), the log2 fold change is 0.047 (inactive).

In the case of MYO1D (UniProt O94832), the log2 fold change is 0.04 (inactive).

As for OTUD7B (UniProt Q6GQQ9), the log2 fold change is 0.026 (inactive).

NUF2 (UniProt Q9BZD4): the log2 fold change was 0.03 (inactive).

For PBK (UniProt Q96KB5), the log2 fold change was 0.005 (inactive).

With NUDT4 (UniProt Q9NZJ9), the log2 fold change is 0.074 (inactive).

Take MYD88 isoform 6 (UniProt Q99836): the log2 fold change is 0.022 (inactive).

With MRPL53 (UniProt Q96EL3), the log2 fold change is 0.062 (inactive).

On to MTMR6 (UniProt Q9Y217), for which the log2 fold change is 0.041 (inactive).

Regarding NELFCD (UniProt Q8IXH7), the log2 fold change is 0.019 (inactive).

On to NPLOC4 isoform 2 (UniProt Q8TAT6), for which the log2 fold change is -0.01 (inactive).

Consider NCOR2 (UniProt C9J0Q5), for which the log2 fold change is -0.026 (inactive).

For the target NUDT5 (UniProt Q9UKK9), the log2 fold change is -0.047 (inactive).

With NMT1 (UniProt P30419), the log2 fold change is -0.001 (inactive).

Consider PARD3 (UniProt Q8TEW0), for which the log2 fold change was -0.017 (inactive).
